In PubChem BioAssay (NCATS) one finds outcome, max response and Potency data, which are given here for 17 compounds.

Structures are written as SMILES. Values joined by “and” are separate entries in the source; they are usually repeats but may differ in a detail not shown here. Equal entries are not always repeated. Inconclusive results are not listed. More than one record can exist for a structure, and the calls need not agree. A number with no mark means an inactive call. Active and inactive are the calls of the source. Calls follow the shape of the dose curve; as a rule, active = well fitted inhibition curve with a large enough effect; inconclusive = small, poorly fitted or top-dose-only effect; inactive = flat fitted curve, though single readings scatter.

One assay concerns CRL-7250. The experiment in a line: Cytotoxic Profiling of Annotated Libraries Using Quantitative High-Throughput Screening (AID 1296008). Also: potency is read from the fitted curve at half-maximal effect. The settings on record: Five cell lines viability, CellTiter-Glo ATP luminescence, 48-72 h; max response: hits give low values. In outline:
(§1)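 Cytotoxicity was measured as CellTiter-Glo ATP luminescence, read after 10 min at room temperature. Compound treatment of the cells lasted 48 or 72 hr at 37 degrees Celsius in a qHTS format.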

The next assay relates to HEK293. The description is as above. To be noted: Five cell lines viability, CellTiter-Glo ATP luminescence, 48-72 h; max response: hits give low values. In outline:
as §1
In general terms: In ATP-based viability assays light output follows the ATP content of the culture.

Assay [1] deals with HaCat. Described as above. The settings on record: Five cell lines viability, CellTiter-Glo ATP luminescence, 48-72 h; max response: hits give low values. In outline:
as §1

A further assay has as its system KB-3-1. The description is as above. The settings on record: Five cell lines viability, CellTiter-Glo ATP luminescence, 48-72 h; max response: hits give low values. Put shortly: as §1
The test system of a further assay is NIH3T3. The assay is described as above. To be noted: Five cell lines viability, CellTiter-Glo ATP luminescence, 48-72 h; max response: hits give low values. In outline: as §1
Assay [2] relates to HACAT. The experiment in a line: qHTS assay to identify novel small-molecules to repurpose for Merkel cell carcinoma treatment (AID 1296009). The settings on record: MCC and control cell lines, CellTiter-Glo viability, 72 h. In outline: (§2)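 72 hr, 37 degree celsius; NPC 8-pt / MIPE 11-pt dose response; compound pinned in DMSO; CellTiter-Glo, 10 min RT, luminescence; normalized to no-cell and DMSO controls.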

In the next assay the test system is HEK293T. The assay is described as above. To be noted: MCC and control cell lines, CellTiter-Glo viability, 72 h; at 44.8 µM (top of the series) unless noted. In outline: as §2
In another assay the test system is MCC-13. The description is as above. To be noted: MCC and control cell lines, CellTiter-Glo viability, 72 h; series mostly up to 46 µM. Put shortly: as §2
For a further assay, the system named is MCC-26. The description is as above. To be noted: MCC and control cell lines, CellTiter-Glo viability, 72 h; series mostly up to 46 µM. Put shortly:
as §2

Setting [3] is: at 44.8 µM (top of the series) unless noted.
% is scaled to controls: 0 for no effect and ±100 for the full control effect.
Also: nearly all actives have a fitted effect of over 60% in size.

Regarding `CN1CCC(COc2cnc(-c3cccc(Cn4nc(-c5cccc(C#N)c5)ccc4=O)c3)nc2)CC1`, the result in the assay on CRL-7250, in the assay with HEK293, in the assay on HaCat [1], with HACAT [2] (setting [3]) and in the assay on HEK293T was inactive. For the same compound, the max response is -7.63% in the assay on KB-3-1 and -5.81% with NIH3T3. Also, the Potency in the assay on NIH3T3 was 16.4 µM (active). Besides, the Potency result in the assay on MCC-13 and in the assay with MCC-26 was “inactive” throughout.
In the case of `CC1CNc2c(cccc2S(=O)(=O)N[C@@H](CCCN=C(N)N)C(=O)N2CC[C@@H](C)C[C@@H]2C(=O)O)C1` (stereo partly drawn), the result in the assay with CRL-7250, in the assay with HEK293, with HaCat [1], in the assay with HACAT [2] (setting [3]) and in the assay with HEK293T was inactive. Also, the max response in the assay with KB-3-1 was 9.69%; in the assay on NIH3T3 it was -2.95%. Further, the Potency result in the assay with MCC-13 and in the assay with MCC-26 was “inactive” in each case.
As for `CC(=O)NCCC(=O)N[C@@H](CCC(N)=O)C(=O)N[C@@H](CO)C(=O)N[C@@H](CCC(N)=O)C(=O)N[C@@H](CCC(N)=O)C(=O)N[C@H](C(=O)N[C@@H](Cc1ccccc1)C(=O)N[C@]1(C)CCCCCCC=CCCC[C@@](C)(C(=O)N[C@@H](CCC(N)=O)C(=O)N[C@@H](CC(N)=O)C(N)=O)NC(=O)[C@H](CC(C)C)NC(=O)[C@H](CC(C)C)NC(=O)[C@@H](CCCNC(=N)N)NC(=O)[C@H](Cc2c[nH]c3ccccc23)NC(=O)[C@H](CC(C)C)NC(=O)[C@H](CC(N)=O)NC1=O)[C@H](C)O`, the max response with CRL-7250 is 1.13%; in the assay on HEK293, -2.69%; with NIH3T3, 0.272%. For the same compound, the result with HaCat [1], with KB-3-1 and with HACAT [2] (setting [3]) was inactive. Moreover, the Potency result with MCC-13 and in the assay with MCC-26 was “inactive” throughout.
`CCC(c1ccc(O)cc1)C(CC)c1ccc(O)cc1` (stereo not drawn): the compound was called inactive with CRL-7250, in the assay with HaCat [1], in the assay on NIH3T3 and with HACAT [2] (setting [3]). In addition, the figures for the max response in the assay with HEK293 and in the assay with KB-3-1 were -1.04% and 9.65%, respectively. Besides, the Potency result in the assay with MCC-13 and with MCC-26 was “inactive” in each case.
With `O=C1C(c2c(O)[nH]c3ccccc23)=Nc2ccccc21`, the outcome with CRL-7250, with HaCat [1], in the assay with KB-3-1, with NIH3T3, in the assay with HACAT [2] (at 17.4 µM (top of the series)) and in the assay on HACAT [2] (at 44.8 µM (top of the series)) was inactive. For the same compound, the max response is -1.42% in the assay on HEK293 and 2.3% in the assay on NIH3T3. Besides, the Potency entry in the assay on MCC-13 and in the assay with MCC-26 was “inactive” in each case.
Consider `Cc1nc(C(=O)NCC(=O)O)c(O)c2ccc(Oc3ccccc3)cc12`, for which the max response is -26.8% with CRL-7250; -3.39% and -0.739% with HEK293; -6.73% and -11.5% in the assay with KB-3-1; -5.42% and -6% with NIH3T3. Further, the call in the assay with HaCat [1] and in the assay with HACAT [2] (setting [3]) was inactive. The Potency result in the assay on MCC-13 and in the assay on MCC-26 was “inactive” each time.
Take `OC[C@H]1O[C@@H](Oc2ccc(O)cc2)[C@H](O)[C@@H](O)[C@H]1O`: the results for the max response in the assay with CRL-7250 and in the assay on HEK293 were -2.9% and 3.31%, respectively. For the same compound, the result in the assay on HaCat [1], in the assay on KB-3-1, in the assay with NIH3T3 and in the assay with HACAT [2] (setting [3]) was inactive. In addition, the Potency entry in the assay on MCC-13 and in the assay on MCC-26 was “inactive” each time.
Regarding `O=C(O)C1=NC(C(=O)O)CC(C=CN2c3cc(O)c(OC4OC(CO)C(O)C(O)C4O)cc3CC2C(=O)O)=C1` (stereo not drawn), the result in the assay with CRL-7250, in the assay on HEK293, with HaCat [1], with HACAT [2] (setting [3]) and in the assay on HEK293T was inactive. The results for the max response in the assay on KB-3-1 and in the assay with NIH3T3 were 2.69% and 3.64%, respectively. Also, the Potency result in the assay with MCC-13 and with MCC-26 was “inactive” throughout.
On to `N[C@@H](CC(=O)N1CCn2c(nnc2C(F)(F)F)C1)Cc1cc(F)c(F)cc1F`, for which the max response with CRL-7250 was -4.16%; in the assay with HEK293, 1.14%; with KB-3-1, -6.59%; with NIH3T3, -2.27%. The compound was classed as inactive with HaCat [1] and in the assay with HACAT [2] (setting [3]). Further, the Potency entry in the assay on MCC-13 and in the assay on MCC-26 was “inactive” each time.
`CC=C(C(=CC)c1ccc(O)cc1)c1ccc(O)cc1`: the max response in the assay with CRL-7250 was -2.03%; in the assay on HEK293, -14%; in the assay on KB-3-1, -8.73%; in the assay on NIH3T3, -13.5%. Further, the outcome with HaCat [1] and with HACAT [2] (setting [3]) was inactive. The Potency entry in the assay on MCC-13 and in the assay with MCC-26 was “inactive” throughout.
`C[C@H](CCC(=O)O)[C@H]1CC[C@H]2[C@H]3[C@@H](CC[C@]12C)[C@@]1(C)CC[C@@H](O)C[C@H]1C[C@@H]3O`: the max response is -2.21% in the assay on CRL-7250, 0.163% in the assay with KB-3-1 and -1.17% in the assay on NIH3T3. Also, the call with HEK293, in the assay on HaCat [1], with HACAT [2] (setting [3]) and in the assay on HEK293T was inactive. The Potency result in the assay on MCC-13 and in the assay with MCC-26 was “inactive” throughout.
For `CCCCCCCCCCCCCCCC(=O)O[C@H]1[C@@H](O)[C@@H](O)[C@@H]([C@H](NC(=O)[C@@H]2C[C@@H](CCC)CN2C)[C@H](C)Cl)O[C@@H]1SC`, the call in the assay on CRL-7250, in the assay with HaCat [1], in the assay on KB-3-1, in the assay with NIH3T3 and in the assay on HACAT [2] (setting [3]) was inactive. The max response in the assay with HEK293 is -29.9%. In addition, the Potency result with MCC-13 and with MCC-26 was “inactive” each time.
`NCC1CCC(C(=O)O)CC1` (stereo not drawn): the max response in the assay on CRL-7250 is -3.04%; in the assay on HEK293 it was 2.93%; with KB-3-1, 7.37% and 2.9%; in the assay on NIH3T3, -3.72%. In addition, the compound was called inactive with HaCat [1] and in the assay with HACAT [2] (setting [3]). The Potency result in the assay on MCC-13 and with MCC-26 was “inactive” each time.
As to `CCC(=O)NCC[C@@H]1CCc2ccc3c(c21)CCO3`, the figures for the max response in the assay on CRL-7250, in the assay on HEK293 and in the assay with KB-3-1 were -4.42%, -0.876% and -2.73%, respectively. The outcome with HaCat [1], in the assay on NIH3T3 and with HACAT [2] (setting [3]) was inactive. The Potency entry with MCC-13 and with MCC-26 was “inactive” each time.
`CN[C@@H]1[C@@H](O)[C@@H](O[C@@H]2[C@@H](O)[C@H](O[C@H]3O[C@H](CN)[C@@H](O)[C@H](O)[C@@H]3O)[C@@H](N)C[C@@H]2NC(=O)[C@@H](O)CN)OC[C@]1(C)O`: the compound was classed as inactive in the assay on CRL-7250, in the assay on HaCat [1], in the assay on NIH3T3 and in the assay on HACAT [2] (setting [3]). The max response with HEK293 is 3.66%; in the assay on KB-3-1, 1.73%. For the same compound, the Potency result in the assay on MCC-13 and with MCC-26 was “inactive” in each case.
As for `O=C(Nc1ccccc1)Nc1ccc(-c2ccc(C(=O)[C@H]3CCC[C@H]3C(=O)O)cc2)cc1`, the result with CRL-7250, in the assay with HaCat [1] and in the assay with HACAT [2] (setting [3]) was inactive. Moreover, the max response in the assay on HEK293 is -0.566%; in the assay on KB-3-1 it was 9.29%; in the assay with NIH3T3, 3.03%. Besides, the Potency result in the assay on MCC-13 and with MCC-26 was “inactive” each time.
With `NC(N)=Nc1nc(CSCCC(N)=NS(N)(=O)=O)cs1`, the max response is -0.357% in the assay on CRL-7250, -1.73% in the assay on HEK293 and 6.28% with KB-3-1. In addition, the compound was classed as inactive in the assay with HaCat [1], in the assay on NIH3T3 and in the assay on HACAT [2] (setting [3]). For the same compound, the Potency entry with MCC-13 and in the assay on MCC-26 was “inactive” throughout.
